Common to all, as to test: NCI-60 one-dose screen, 48 h (100 = growth as untreated, 0 = no growth, -100 = all killed)
What all share (details): 10 µM unless noted

Assay [1] relates to HCT-15 colon.
For assay [2], the system named is HT29 colon.
For assay [3], the system named is SNB-75 CNS.
Assay [4] has as its system SNB-19 CNS.
For assay [5], the system named is U251 CNS.
In assay [6] the test system is PC-3 prostate.
In assay [7] the test system is SK-MEL-5 melanoma.
The test system of assay [8] is UACC-62 melanoma.
Assay [9] relates to LOX IMVI melanoma.
Assay [10] concerns SK-MEL-28 melanoma.
The test system of assay [11] is SK-MEL-2 melanoma.
Assay [12] has as its system EKVX NSCLC.
The test system of assay [13] is SN12C renal.
Assay [14] relates to UO-31 renal.
The test system of assay [15] is TK-10 renal.
For assay [16], the system named is ACHN renal.
Assay [17] concerns CAKI-1 renal.
The test system of assay [18] is A498 renal.
In assay [19] the test system is CCRF-CEM leukemia.
Assay [20] has as its system MOLT-4 leukemia.

This is part of a sample that, as a whole, favours compounds with a hit. Of some 83,000 tested, about 20% had one in any assay.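 96-well plates, one dose, 48 hours. Percent growth reported; active if below 10.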 Values without a mark were called inactive. Active and inactive are the calls of the source.

Regarding `Cc1c(-c2nc3ccc(F)cc3c(=O)[nH]2)c2ccccc2n1C`, the growth was 22.9% in [1]; 10.7% in assay [2]; -7.98% (active) in [3]; 29.2% in assay [4]; 27.6% in assay [5]; 47.1% in [6]. The growth was 36.2% in assay [7]; 19.6% in assay [8]; 34.5% in [9]; 52% in [10]; 45.6% in assay [11]; 57.5% in assay [12]. In addition, the growth in assay [13] is 38.8%; in assay [14], 53.7%; in assay [15], 83.5%; in [16] it was 36%; in assay [17], 40.8%; in assay [18] it was -12.8% (active). The growth in assay [19] is 15.6%; in assay [20], 23%.
`O=C(NNC(=O)c1ccc(-n2cc(-c3ccccc3)nn2)cc1)Nc1ccccc1`: the growth in assay [1] is 103%; in [2], 118%; in [3] it was 97.2%; in [4], 90.1%; in [5], 96.5%; in assay [6], 99.8%. In addition, the growth in [7] was 100%; in assay [8], 97.9%; in assay [9], 97.1%; in [10], 109%; in assay [11] it was 110%; in assay [12], 108%. For the same compound, the growth in [13] is 97.7%; in assay [14], 92.2%; in assay [15], 109%; in assay [16], 101%; in assay [17], 91.8%; in assay [18], 105%. Moreover, the growth was 102% in assay [19] and 107% in [20].
Consider `CCOC(=O)c1nc(Nc2ccc(NC(=O)Nc3ccc(F)cc3)cc2)c2ccccc2n1`, for which the growth in assay [1] is 100%; in [2], 106%; in assay [3], 78.7%; in assay [4], 98%; in assay [5] it was 103%; in [6] it was 103%. Further, the growth was 93.9% in assay [7]; 101% in [8]; 90.9% in [9]; 105% in [10]; 103% in [11]; 97.4% in assay [12]. The growth in assay [13] was 99.4%; in assay [14], 81%; in assay [15], 120%; in [16], 102%; in [17], 91.1%; in assay [18], 62%. Besides, the growth in [19] was 109%; in assay [20] it was 98.5%.
In the case of `O=C(CSc1nnc2n1S(=O)(=O)c1ccccc1N2c1ccccc1)Nc1nc2ccc(F)cc2s1`, the growth in [1] is 104%; in assay [2], 104%; in assay [3], 85.5%; in assay [4], 99.6%; in assay [5], 103%; in assay [6], 89.5%. The growth in assay [7] is 87.7%; in assay [8], 81.2%; in assay [9] it was 85.8%; in assay [10], 117%; in assay [11], 56.8%; in assay [12], 103%. For the same compound, the growth in assay [13] is 118%; in [14], -15.4% (active); in [15], 125%; in assay [16], 91.3%; in assay [17], 85.3%; in assay [18] it was 122%. For the same compound, the figures for the growth in assay [19] and in assay [20] were 127% and 86.8%, respectively.
In the case of `CCn1c(=S)sc2c(Nc3ccc(F)cc3)nc(-c3cccnc3)nc21`, the growth in [1] was 88.2%; in assay [2], 41.6%; in assay [3] it was 13.7%; in assay [4], 78.9%; in [5], 34.3%; in [6], 56%. Besides, the growth in assay [7] was 87.7%; in assay [8] it was 56.7%; in assay [9], 69.5%; in assay [10] it was 86.2%; in assay [11] it was 63.1%; in [12] it was 80.5%. The growth is 84.1% in assay [13]; 78.5% in [14]; 58.2% in [15]; 40.7% in assay [16]; 55.1% in assay [17]; 93.7% in [18]. In addition, the values for the growth in assay [19] and in assay [20] were 102% and 93.7%, respectively.
Turning to `O=C1Nc2ccccc2/C1=C\c1nc(-c2ccccc2F)n2ccccc12`, the growth in assay [1] is 42.3%; in assay [2], 11.6%; in assay [3], -68.2% (active); in [4] it was 45.8%; in assay [5], -3.26% (active); in assay [6], 44.1%. For the same compound, the growth in [7] was 37.8%; in assay [8], 38.8%; in assay [9] it was 13.6%; in assay [10], 69.3%; in [11] it was -6.84% (active); in [12], 47.6%. The growth is 14.5% in [13]; -16.2% (active) in assay [14]; -6.87% (active) in assay [15]; -58.5% (active) in assay [16]; -13.9% (active) in assay [17]; -10.4% (active) in [18]. Further, the growth in assay [19] was 79%; in assay [20] it was 70.6%.
On to `CN1CCN(c2ccc(NC(=O)c3nc4ccc5[nH]ncc5c4c4c3CCCC4)cc2C(F)(F)F)CC1`, for which the growth in assay [1] is 2.8% (active); in assay [2] it was 20.5%; in [3] it was 84.7%; in [4], 81.6%; in assay [5] it was 78%; in [6] it was 65.4%. Further, the growth in assay [7] was 75.8%; in [8] it was 89%; in assay [9] it was -81.7% (active); in assay [10], 89.5%; in [11], 88.2%; in assay [12], 88.2%. Besides, the growth was 32.6% in assay [13]; 64.3% in assay [14]; 109% in assay [15]; 15.2% in assay [16]; 19.4% in [17]; 82.4% in assay [18]. The figures for the growth in assay [19] and in assay [20] were 5.81% (active) and 36.1%, respectively.

The values are drawn from PubChem BioAssay (NCI).
